Reference: PubChem BioAssay (EPA / NIEHS)
Several values for one entry are separate records, joined by “and”; a condition that tells them apart may be missing. Identical values can stand only once. Inconclusive results are not listed. A structure can be active in one record and inactive in another. Activity calls are given as the source filed them. Rule for the calls: active = hit-call score of the fitted dose curve at least 0.9, where 1 is the maximum; inconclusive = response in the unintended direction; inactive = score below 0.9.

Assays:
[1] = molecular target: Cellular tumor antigen p53 (Homo sapiens) (UniProt P04637); assay: TOX21_p53_BLA_p2_ratio: Tox21 HCT-116 p53 Agonism Beta-lactamase Assay, Ratio, Phase 2 (AID 2283592)
Sequence of Cellular tumor antigen p53 (Homo sapiens) (P04637 whole entry, looked up): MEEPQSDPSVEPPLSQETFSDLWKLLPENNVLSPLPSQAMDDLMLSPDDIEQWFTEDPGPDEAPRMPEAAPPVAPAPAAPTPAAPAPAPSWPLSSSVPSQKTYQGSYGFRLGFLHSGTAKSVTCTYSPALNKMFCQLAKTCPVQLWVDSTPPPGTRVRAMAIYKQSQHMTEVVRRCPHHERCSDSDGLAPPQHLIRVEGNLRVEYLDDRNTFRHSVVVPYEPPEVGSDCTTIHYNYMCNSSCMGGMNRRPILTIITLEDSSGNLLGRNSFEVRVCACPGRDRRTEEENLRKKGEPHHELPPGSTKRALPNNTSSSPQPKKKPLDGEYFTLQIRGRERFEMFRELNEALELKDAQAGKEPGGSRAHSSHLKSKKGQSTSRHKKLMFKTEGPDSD
Summary of the method: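 HCT116 cells carrying a p53-responsive beta-lactamase reporter were plated, incubated 5 h at 37C, then dosed with compounds in DMSO (217-fold dilution) for 16 h. CCF4-AM substrate was added for 2 h at room temperature; the 460/530 nm emission ratio gave gain-of-signal activity relative to DMSO.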

[2] = molecular target: Cellular tumor antigen p53 (Homo sapiens) (UniProt P04637); assay: TOX21_p53_BLA_p3_ratio: Tox21 HCT-116 p53 Agonism Beta-lactamase Assay, Ratio, Phase 3 (AID 2283596)
Summary of the method: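 HCT116 p53-bla cells (4000/well) given compound in DMSO (217-fold dilution) after 5 h, incubated 16 h at 37C. CCF4-AM substrate 2 h at room temperature; 460/530 nm emission ratio, gain fitted against DMSO.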

[3] = TOX21_p53_BLA_p4_viability: Viability Assessment in the Tox21 HCT-116 p53 Agonism Beta-lactamase Assay, Phase 4 (AID 2283597);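 note: hits lower the luminescence signal meaning cytotoxicity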
Summary of the method: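 HCT116 p53-bla cells (4000/well) rested 5 h at 37C, then received compounds in DMSO (217-fold dilution) for 16 h at 37C, 5% CO2. CellTiter-Glo was added after the CCF4-AM read, and luminescence was read after 30 min at room temperature.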

[4] = molecular target: Cellular tumor antigen p53 (Homo sapiens) (UniProt P04637); assay: TOX21_p53_BLA_p5_ratio: Tox21 HCT-116 p53 Agonism Beta-lactamase Assay, Ratio, Phase 5 (AID 2283599)
Summary of the method: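 HCT-116 cells carrying a p53-inducible beta-lactamase reporter were seeded at 4000 cells/well and dosed after 5 h with compound in DMSO (217-fold dilution). After 16 h at 37C, CCF4-AM substrate was added for 2 h, and the 460/530 nm emission ratio was scored as gain-of-signal versus DMSO.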

[5] = molecular target: Cellular tumor antigen p53 (Homo sapiens) (UniProt P04637); assay: TOX21_p53_BLA_p4_ratio: Tox21 HCT-116 p53 Agonism Beta-lactamase Assay, Ratio, Phase 4 (AID 2283601)
Summary of the method: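 HCT116 cells carrying an inducible beta-lactamase reporter were plated at 4000 cells/well, rested 5 h, then exposed to compounds in DMSO (217-fold dilution) for 16 h at 37C. CCF4-AM substrate was loaded 2 h at room temperature; 460/530 nm emission ratio scored gain-of-signal versus DMSO.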

[6] = Tanguay_ZF_120hpf_MORT_legacy: (Legacy) Oregon State University Tanguay Lab 120 Hour Post-fertilization zebrafish Assay for Mortality (AID 2283633);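 for AC50: fitted as increase in binary mortality versus DMSO negative control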
Summary of the method: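 Dechorionated Tropical 5D wild-type zebrafish embryos, one per well from 6 hpf, were statically exposed at 28C in the dark until 120 hpf (0.64% DMSO final). Mortality was scored as present/absent by brightfield microscopy, fitted positively versus DMSO.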

[7] = Tanguay_ZF_120hpf_YSE_legacy: (Legacy) Oregon State University Tanguay Lab 120 Hour Post-fertilization zebrafish Assay for Yolk Sac Edema (AID 2283634);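 for AC50: actives raise the incidence of yolk sac edema above the DMSO baseline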
Summary of the method: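 Tropical 5D wild-type embryos, dechorionated with pronase at 4 hpf, were exposed singly from 6 hpf to 120 hpf under static, sealed, dark conditions at 28C with 0.64% DMSO final. Yolk sac edema was scored present/absent by brightfield microscopy.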

[8] = Tanguay_ZF_120hpf_AXIS_legacy: (Legacy) Oregon State University Tanguay Lab 120 Hour Post-fertilization zebrafish Assay for Body Axis Malformation (AID 2283635);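 for AC50: potency for an increased fraction of larvae scored with body axis malformation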
Summary of the method: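 Tropical 5D wild-type zebrafish embryos, dechorionated with pronase at 4 hpf, were placed singly in wells at 6 hpf and exposed statically to test chemical (0.64% DMSO final) at 28C until 120 hpf, then scored by brightfield for body axis defects.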

[9] = TOX21_p53_BLA_p3_viability: Viability Assessment in the Tox21 HCT-116 p53 Agonism Beta-lactamase Assay, Phase 3 (AID 2283593);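 note: cells exposed to compound for 16 h before reading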
Summary of the method: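 HCT-116 cells (4000/well) rested 5 h at 37C, then got DMSO compounds by pin tool (217-fold dilution) for 16 h at 37C, 5% CO2. After the bla read, CellTiter-Glo was added and luminescence read at 30 min, room temperature.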

[10] = TOX21_p53_BLA_p5_viability: Viability Assessment in the Tox21 HCT-116 p53 Agonism Beta-lactamase Assay, Phase 5 (AID 2283600)
Summary of the method: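 Cells were plated at 4000/well, rested 5 h at 37C, then given compounds in DMSO (217-fold dilution) for 16 h at 37C, 5% CO2. Following the CCF4-AM beta-lactamase read, CellTiter-Glo was added and luminescence was read after 30 min at room temperature.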

Measured: AC50

Clc1ccccc1C(c1ccccc1)(c1ccccc1)n1ccnc1
active: [1] 64.8 µM and 19 µM | [2] 74.1 µM | [3] 34.5 µM and 15.3 µM | [4] 86.2 µM | [5] 60.2 µM and 16.6 µM | [7] 14.6 µM | [8] 14.8 µM
inactive: [2] | [4] | [6]

C[C@]12CC[C@@H]3c4ccc(O)cc4CC[C@H]3[C@@H]1CCC2=O
inactive: [1] | [6] | [7] | [8]

O=CCCCC=O
inactive: [1] | [9] | [3] | [4] | [10] | [5] | [6] | [7] | [8]
active: [9] 83.5 µM and 84.6 µM | [2] 69.9 µM and 37 µM

CCCOC(=O)c1cc(O)c(O)c(O)c1
not listed: [1]
inactive: all other assays above

CC(=O)N1CCN(c2ccc(OC[C@H]3CO[C@](Cn4ccnc4)(c4ccc(Cl)cc4Cl)O3)cc2)CC1
inactive: [1] | [9] | [2] | [3] | [4] | [10] | [5] | [6] | [7] | [8]
active: [9] 46.1 µM | [2] 58.3 µM | [3] 58.7 µM | [4] 46.1 µM | [10] 64.4 µM | [5] 44.3 µM

CC1(C)NC(=O)N(c2ccc([N+](=O)[O-])c(C(F)(F)F)c2)C1=O
not listed: [8] | [9] | [10]
inactive: all other assays above

O=C1c2ccccc2C(=O)N1CCc1noc(-c2ccc(CN3CCCCCC3)s2)n1
not listed: [5] | [9]
inactive: all other assays above

Cc1cn([C@H]2C[C@H](N=[N+]=[N-])[C@@H](CO)O2)c(=O)[nH]c1=O
inactive: all assays above

CCCCOC(=O)c1ccc(O)cc1
active: [7] 51.7 µM | [8] 45.1 µM
not listed: [9] | [10]
inactive: all other assays above

OCCO
not listed: [1]
inactive: all other assays above

O=C1O[C@H]([C@@H](O)CO)C(O)=C1O
not listed: [7] | [9] | [10]
inactive: all other assays above

CCCCCCCCCCCCO
not listed: [3] | [9] | [10]
inactive: all other assays above

CCOC(=O)O[C@H](C)OC(=O)c1ccc2c(c1)cc(C(=O)NC1CCN(C(C)C)CC1)n2Cc1cc(-c2ccc(Cl)s2)on1
inactive: [7] | [8]
active: [1] 27.9 µM | [2] 81.9 µM | [3] 13.5 µM | [4] 80.9 µM | [6] 23.7 µM

CCCCCCCCCCCO
not listed: [1] | [5]
inactive: all other assays above

Oc1ccc2ccccc2c1
active: [7] 36.9 µM | [8] 55.2 µM
not listed: [3] | [9]
inactive: all other assays above

c1ccc(C[n+]2cccc3ccccc32)cc1
not listed: [3] | [9] | [10]
inactive: all other assays above

Cc1c2ccccc2c(C)c2c1ccc1ccccc12
inactive: [3] | [4] | [6] | [7] | [8]
active: [1] 14.6 µM and 37.7 µM | [2] 29.5 µM and 52.5 µM | [3] 56.3 µM | [4] 41.7 µM | [5] 43.2 µM and 30.5 µM

Cc1oc2c(NC(=O)c3c(Cl)cccc3Cl)cccc2c1C(C)(C)O
active: [6] 26 µM
not listed: [5] | [10]
inactive: all other assays above

O=C(Nc1ccc(Cl)cc1)Nc1ccc(Cl)c(Cl)c1
active: [2] 5.76 µM and 4.62 µM and 6.38 µM | [4] 6.25 µM and 12.1 µM | [5] 4.01 µM and 4.85 µM and 6.48 µM
inactive: [9] | [3] | [4] | [10] | [6] | [7] | [8]

CCN(Cc1cccc(S(=O)(=O)O)c1)c1ccc(C(=C2C=CC(=[N+](CC)Cc3cccc(S(=O)(=O)O)c3)C=C2)c2ccccc2S(=O)(=O)[O-])cc1
active: [3] 35.5 µM
not listed: [10]
inactive: all other assays above

O=c1ccc2ccccc2o1
not listed: [9]
inactive: all other assays above

Oc1ccccc1
inactive: all assays above

O=C(O)c1ccccc1C(=O)OCc1ccccc1
not listed: [3]
inactive: all other assays above

c1ccc2ccccc2c1
not listed: [3] | [7] | [9]
inactive: all other assays above

O=C1CCC(C2CCCCC2)CC1
not listed: [9] | [10]
inactive: all other assays above

CN1C(=O)N(c2ccccc2Br)Cc2cnc(Nc3ccc4c(c3)OCC(CO)O4)nc21 (stereo unspecified)
inactive: [9] | [6]
active: [1] 4.26 µM | [2] 13.8 µM | [3] 46.1 µM | [4] 13.6 µM | [5] 14.2 µM | [7] 3.4 µM | [8] 2.03 µM

CCCCCCCCOc1ccc(C(=O)c2ccccc2)c(O)c1
not listed: [1]
inactive: all other assays above

Cc1occc1C(=O)Nc1ccc(C(=O)N2CCC(F)(F)/C(=C\C(=O)N3CCC(N4CCCCC4)CC3)c3ccccc32)cc1
not listed: [3] | [5] | [10]
inactive: all other assays above

CCCCCc1ccc(N)cc1
not listed: [4]
inactive: all other assays above

Cc1cc(F)ccc1-c1cc(N2CC[C@@H](O)[C@H]2CO)ncc1N(C)C(=O)C(C)(C)c1cc(C(F)(F)F)cc(C(F)(F)F)c1
inactive: [6] | [7] | [8]
active: [1] 21.8 µM | [9] 30.7 µM | [2] 45.3 µM | [3] 27.3 µM | [4] 36 µM | [5] 26.4 µM

O=C=NCCCCCCN=C=O
not listed: [3] | [9] | [10]
inactive: all other assays above

Cc1ncc(CO)c(CO)c1O
not listed: [9] | [10]
inactive: all other assays above

NCc1cccc(C2CCN(C(=O)c3ccc(C#Cc4ccccc4F)o3)CC2)c1
active: [1] 86.2 µM | [9] 72.2 µM | [2] 86.8 µM | [3] 65.6 µM | [4] 82.9 µM | [5] 84.4 µM | [6] 12 µM
inactive: [7] | [8]

O=C(O)c1ccccc1-n1cc(C(=O)O)c(=O)c2cc(Nc3c(F)cc(F)cc3Cl)c(Cl)cc21
inactive: [1] | [5] | [6] | [7]

CCCCCCCCCC(=O)O
not listed: [10]
inactive: all other assays above
